Consider 18 sequences from the OligoGym collection.
Also: reference of the scale not given here.

The target of this assay is GABRP. Nature of the assay: pooled miR-30 sensor sort-seq; sequence = guide strand. The note with it: shRNA.
For the sequence ACAAACTTGAACTTGTCGCTGG, the sensor-assay potency score (higher = more potent) amounted to 0.62.

Regarding TTGATGATATTAGTAATACTGA, the sensor-assay potency score (higher = more potent) was -0.994. Consider TTCTCGGAAGACAAACTTGAAC, for which the sensor-assay potency score (higher = more potent) was -1.47. Sequence TTACATCATTATCTTGTCCTGT had a sensor-assay potency score (higher = more potent) of 0.386. The figure for TTACATGCAACAGTTGTCGTGA is 0.789; for TTTGAATTGTGAAATAATCAAC it is -1.06. The figure for ATAATCAACAATCCTGCCCATC is -0.969; for TAGTGATCAACATTACTGGGGT it is 0.2; for AAATACAGAACATTCCTCCGAA it is 0.853. The figure for TACATCATTATCTTGTCCTGTT is 0.716; for AAACTTGAACTTGTCGCTGGTT it is 0.218. The sequence TATGGTGGCTGTGTAGTCCATG gave a sensor-assay potency score (higher = more potent) of -0.102. TTGGACTCCACAATGTAAGTAT displayed a sensor-assay potency score (higher = more potent) of 0.553.

For TTTCATTGTCAAGTCACTGTAG, the sensor-assay potency score (higher = more potent) is 0.714. The figure for TTGCCTTCAAACACCAGCCGCT is 0.206. Regarding TAGTAATACTGACTTCTTCTAC, the sensor-assay potency score (higher = more potent) is -0.185. The figure for AACTTGAACTTGTCGCTGGTTT is -0.459. Take TAGTCAACGTTGTCGCTGGAAA: the sensor-assay potency score (higher = more potent) is -1.15.
